Test results taken from PubChem BioAssay.
Active and inactive are the calls of the source. Unless noted, the rule behind the calls is not given here.

Columns and labels:
[1] = compound effects on lung adenocarcinoma cell viability – A549, calcein-AM fluorescence, 48 h, basal, profiling panel (AID 1162); details: higher = more signal; note: test concentration not given here
[2] = compound effects on differentiated 3T3-L1 adipocyte viability – cell-based, 3T3-L1 adipocytes, calcein-AM fluorescence, 48 h, basal, profiling panel (AID 1163); details: 3T3-L1 adipocytes viability, higher = more signal; note: test concentration not given here
[3] = compound effects on hepatocellular carcinoma cell viability – HepG2, calcein-AM fluorescence, 48 h, basal, profiling panel (AID 1164); details: higher = more signal; note: test concentration not given here
[4] = compound effects on multiple myeloma cell viability – MM1S, calcein-AM fluorescence, 48 h, basal, profiling panel (AID 1165); details: higher = more signal;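 note: viability of MM1S multiple myeloma cells under basal unstimulated conditions; test concentration not given here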
[5] = calcein-AM signal in unstimulated myeloma cells – cell-based, calcein-AM fluorescence, 48 h, PK04 Diversity Set, profiling panel (AID 1166); details: RPMI8226 myeloma viability, higher = more signal;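 note: cells grown under basal conditions without added stimulus; test concentration not given here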
[6] = JC-1 mitochondrial signal, unstimulated HepG2 cells – cell-based, JC-1 fluorescence, 24 h, 100 nL compound, profiling panel (AID 1167); details: HepG2 mitochondrial potential, higher = more signal; note: test concentration not given here
[7] = JC-1 mitochondrial signal, unstimulated adipocytes – cell-based, JC-1 fluorescence, 3T3-L1 adipocytes, 24 h, 100 nL compound, profiling panel (AID 1168); details: JC-1 mitochondrial fluorescence, higher = more signal, called active from +8 up or from −8 down; note: test concentration not given here
[8] = JC-1 mitochondrial signal, unstimulated myeloma cells – cell-based, JC-1 fluorescence, RPMI8226, 24 h, 100 nL compound, profiling panel (AID 1169); details: JC-1 mitochondrial potential fluorescence, higher = more signal; note: test concentration not given here
[9] = JC-1 mitochondrial signal, unstimulated MM1S myeloma – cell-based, JC-1 fluorescence, 24 h, 100 nL compound, profiling panel (AID 1170); details: MM1S mitochondrial potential, higher = more signal; note: test concentration not given here
[10] = resazurin metabolic signal in A549 cells – cell-based, resazurin fluorescence, 24 h, PK04 Diversity Set, profiling panel (AID 1171); details: A549 viability, higher = more signal, called active from +8 up or from −8 down; note: test concentration not given here
[11] = resazurin metabolic signal in HepG2 cells – cell-based, resazurin fluorescence, 24 h, PK04 Diversity Set, profiling panel (AID 1172); details: HepG2 viability, higher = more signal; note: test concentration not given here
[12] = budding yeast growth changes without added modifier – OD600, strain BY4716, 24 h, basal condition, primary screen (AID 1173); details: S. cerevisiae BY4716 growth, OD600, 24 h; higher = more signal, called active from +8 up or from −8 down
[13] = viability profiling in MM1S myeloma cells – cell-based, resazurin fluorescence, basal, 24 h, PK04 Diversity Set, profiling panel (AID 1174); details: higher = more signal, called active from +8 up or from −8 down; note: test concentration not given here
[14] = target: Dihydroorotate dehydrogenase (quinone), mitochondrial (Plasmodium falciparum (isolate 3D7)) (UniProt Q08210); experiment: inhibition of P. falciparum DHODH – biochemical, C-terminal His tag, absorbance 600 nm, primary screen (AID 1175); details: PfDHODH enzyme, DCIP absorbance 600 nm; higher = more signal, called active from +8 up or from −8 down;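 note: recombinant parasite enzyme with a five histidine tag at its C terminus; test concentration not given here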
[15] = inhibition of PAO1 biofilm formation – strain PAO1, LB-PBS medium, absorbance 600 nm, primary screen (AID 1176); note: test concentration not given here; details: P. aeruginosa PAO1 growth/biofilm, A600, 12 h; higher = more signal
[16] = growth modulation of vineyard yeast isolate – strain RM11-1a, OD600, basal, 24 h, primary screen (AID 1177);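 note: cultures grown under basal conditions with no added stressor; test concentration not given here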; details: S. cerevisiae RM11-1a growth, OD600, 24 h; higher = more signal, called active from +8 up or from −8 down
[17] = growth of efflux-deficient E. coli DRC39 – strain DRC39, OD650, 24 h, E. coli filamentation inducers, primary screen (AID 1178);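 note: growth measured as culture turbidity by optical density at 650 nm; test concentration not given here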; details: E. coli DRC39 acrAB, higher = more signal, called active from +8 up or from −8 down
[18] = growth of efflux-deficient E. coli DRC39 – strain DRC39, OD650, 48 h, E. coli filamentation inducers, primary screen (AID 1179);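 note: screen aims at cell division blockers that make cells filament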; details: E. coli DRC39 delta-acrAB growth, higher = more signal, called active from +8 up or from −8 down
[19] = viability profiling in RPMI8226 myeloma cells – cell-based, resazurin fluorescence, basal, 24 h, PK04 Diversity Set, profiling panel (AID 1180); details: higher = more signal;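 note: RPMI8826 multiple myeloma cell line at 5000 cells per well; test concentration not given here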
[20] = target: E3 ubiquitin-protein ligase XIAP (Homo sapiens) (UniProt P98170); experiment: small molecules binding XIAP protein – biophysical, small-molecule microarray, fluorescence 635 nm, primary screen (AID 1181); details: higher = more signal;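 note: score merges 667 nm emission and signal to noise over triplicate slides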
Sequence of E3 ubiquitin-protein ligase XIAP (Homo sapiens) (P98170 whole entry, looked up): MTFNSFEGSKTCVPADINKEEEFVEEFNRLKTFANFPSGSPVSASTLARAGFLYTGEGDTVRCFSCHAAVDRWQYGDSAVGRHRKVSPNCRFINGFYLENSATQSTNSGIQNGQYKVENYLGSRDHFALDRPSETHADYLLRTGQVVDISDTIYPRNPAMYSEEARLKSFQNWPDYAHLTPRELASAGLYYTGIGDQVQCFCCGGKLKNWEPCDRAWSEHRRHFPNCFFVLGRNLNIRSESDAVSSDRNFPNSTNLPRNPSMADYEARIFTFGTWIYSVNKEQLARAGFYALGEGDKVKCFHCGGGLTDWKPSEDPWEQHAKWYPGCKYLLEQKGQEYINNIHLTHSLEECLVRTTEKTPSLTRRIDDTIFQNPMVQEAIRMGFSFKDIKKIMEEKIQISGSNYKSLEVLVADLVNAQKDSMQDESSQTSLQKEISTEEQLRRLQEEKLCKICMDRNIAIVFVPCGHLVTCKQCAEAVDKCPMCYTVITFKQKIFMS

Sequence of Dihydroorotate dehydrogenase (quinone), mitochondrial (Plasmodium falciparum (isolate 3D7)) (Q08210 whole entry, looked up): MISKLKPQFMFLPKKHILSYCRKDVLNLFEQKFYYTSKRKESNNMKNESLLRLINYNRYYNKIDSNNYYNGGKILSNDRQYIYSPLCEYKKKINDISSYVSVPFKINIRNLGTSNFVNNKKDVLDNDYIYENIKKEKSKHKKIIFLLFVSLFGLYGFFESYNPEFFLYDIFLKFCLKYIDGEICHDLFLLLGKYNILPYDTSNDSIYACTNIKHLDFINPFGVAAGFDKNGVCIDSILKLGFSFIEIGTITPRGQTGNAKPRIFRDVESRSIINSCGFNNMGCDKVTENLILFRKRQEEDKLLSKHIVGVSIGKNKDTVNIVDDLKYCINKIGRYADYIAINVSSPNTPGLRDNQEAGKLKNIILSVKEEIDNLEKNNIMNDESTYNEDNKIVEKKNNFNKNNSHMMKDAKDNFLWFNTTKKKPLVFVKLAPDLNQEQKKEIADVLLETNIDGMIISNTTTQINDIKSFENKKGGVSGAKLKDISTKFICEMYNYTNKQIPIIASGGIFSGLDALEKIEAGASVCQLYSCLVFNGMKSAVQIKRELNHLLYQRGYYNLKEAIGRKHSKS

Compound	z-score [1]	z-score [2]	z-score [3]	z-score [4]	z-score [5]	z-score [6]	z-score [7]	z-score [8]	z-score [9]	z-score [10]	z-score [11]	z-score [12]	z-score [13]	composite z-score [14]	z-score [15]	z-score [16]	z-score [17]	z-score [18]	z-score [19]	composite z-score [20]
NC(=O)N1C(=O)C2C(C1=O)C1C=C(CCCO)C2C(c2ccc(CN3CCCC3)cc2)N1Cc1cccc(OC(F)(F)F)c1 (stereo not given)	0.0272	-0.0602	-0.215	-3.34	-0.614	0.221	-0.348 (inactive)	0.708	-0.275	0.657 (inactive)	-0.708	-0.491 (inactive)	-0.504 (inactive)	-4.9 (inactive)	-0.66 (inactive)	-0.219 (inactive)	-0.385 (inactive)	-0.579 (inactive)	-0.884	0.101
CC(C)CNC(=O)[C@@]1(C)c2ccccc2C(=O)N(Cc2cc(F)cc(C(F)(F)F)c2)[C@H]1c1ccc(CO)cc1	-0.0148	1.32	-0.49	0.545	0.594	0.455	-0.175 (inactive)	-0.638	0.0607	0.906 (inactive)	-0.201	-0.3 (inactive)	0.919 (inactive)	-0.0555 (inactive)	1.22 (inactive)	-0.167 (inactive)	0.167 (inactive)	0.137 (inactive)	0.489	-0.208
COC(=O)[C@]1(CO)N=C(c2ccc(OCCCO)cc2)O[C@@H]1c1ccccc1CN=[N+]=[N-]	0.0394	0.131	0.422	0.28	0.0032	-0.253	0.039 (inactive)	0.00663	0.0223	-0.49 (inactive)	-0.318	0.443 (inactive)	-0.529 (inactive)	0.415 (inactive)	-0.677 (inactive)	-0.299 (inactive)	-0.246 (inactive)	0.321 (inactive)	-0.15	-0.21
COc1ccc(NN2C(C(O)c3cc(C(F)(F)F)cc(C(F)(F)F)c3)C=CC3C(=O)N(C4CCCCC4)C(=O)C32)cc1 (stereo not given)	-0.557	-0.826	0.837	-0.167	-1.31	-1.68	0.0313 (inactive)	0.139	-1.14	-0.35 (inactive)	0.392	0.275 (inactive)	0.0147 (inactive)	-0.0132 (inactive)	1.21 (inactive)	-0.0874 (inactive)	-0.587 (inactive)	0.372 (inactive)	0.283	-0.0669
CN(C)CCCC[C@@H]1NC(=O)[C@H]2C[C@@H](C(=O)O)[C@@H](c3cccc(OCCO)c3)N2C1=O	-0.17	0.174	0.41	-3.21	0.584	0.773	-0.829 (inactive)	-0.786	-0.713	0.618 (inactive)	0.629	-1.12 (inactive)	0.499 (inactive)	-0.614 (inactive)	-0.0185 (inactive)	-0.452 (inactive)	-0.0925 (inactive)	-0.151 (inactive)	0.546	0.332
[N-]=[N+]=NCc1ccccc1C[C@]1(C(=O)N2CCCCC2)N=C(c2ccc(OCCCO)cc2)O[C@H]1c1ccccc1	-0.888	0.252	-0.923	-2.59	-4.27	0.117	0.845 (inactive)	-1.14	-2.38	-0.136 (inactive)	0.116	1.71 (inactive)	-2.13 (inactive)	0.939 (inactive)	-0.372 (inactive)	2.8 (inactive)	0.914 (inactive)	1.23 (inactive)	-5.14	0.17
C=CCNC(=O)[C@@H]1[C@H]2C(=O)O[C@H](c3ccccc3)[C@H](c3ccccc3)N2[C@H](c2ccccc2OCCO)[C@@]12C(=O)N(C(=O)OCCOC)c1ccc(C#CCCO)cc12	0.614	0.393	1.53	-0.02	-0.615	-0.332	0.507 (inactive)	-0.868	-1.46	-0.0256 (inactive)	-0.301	0.858 (inactive)	-1.02 (inactive)	-0.202 (inactive)	1.32 (inactive)	2.15 (inactive)	0.251 (inactive)	0.569 (inactive)	-1.56	-0.0347
COCCCNC(=O)[C@@]1(Sc2ccc(C)cc2)CC(=O)N(C2CCCCC2)[C@@H]1c1ccc(CO)cc1I	0.564	-0.363	0.0565	-2.54	-2.33	0.634	-0.201 (inactive)	-0.126	-1.24	0.804 (inactive)	0.5	-0.172 (inactive)	-0.326 (inactive)	0.335 (inactive)	0.627 (inactive)	-1.09 (inactive)	0.16 (inactive)	0.228 (inactive)	-1.66	-0.328
NC(=O)NCC#Cc1ccc2c(c1)[C@]1(C(=O)N2)[C@H](C(=O)N2CCCCCCC2)[C@H]2C(=O)O[C@H](c3ccccc3)[C@H](c3ccccc3)N2[C@@H]1c1ccc(O)cc1	-0.491	-0.542	-0.0358	-0.499	-0.193	-1.98	-0.35 (inactive)	-0.981	0.0512	-0.0116 (inactive)	0.0542	0.319 (inactive)	0.678 (inactive)	0.246 (inactive)	1.92 (inactive)	0.0562 (inactive)	0.271 (inactive)	-0.194 (inactive)	-0.018	0.751
